Screening data as filed in PubChem BioAssay.
The list is not random: actives were taken first. Their share in the collection is about 17%.
HepG2 viability = HepG2 cytotoxicity, counter-screen for TGF-b inhibitors; HepG2 CAGA-GFP viability, ATP luminescence, 18 h; Potency, µM (series often up to 46.1 µM), most hits filed as cytotoxic; hit rate 0.76% among 410,000; AID 588856
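HepG2 CAGA-GFP cells (1000/well, DMEM with 1% FBS) received compound, then TGF-beta at 500 pg/mL final, and were incubated 18 hours at 37 degrees C. Viability was read by CellTiter-Glo luminescence. Media-only wells were set as complete cell-killing and DMSO as no toxicity.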
DT40 TDP1 CPT = growth inhibition of DT40 Tdp1-/-;hTDP1 cells with camptothecin (screen for TDP1 inhibitors) | chicken DT40 Tdp1-/-;hTDP1 cells + 20 nM CPT, ATP luminescence, 48 h | Potency, µM (titrated, usually from 46.2 µM), hits mostly inhibitors | hit rate 12% among 420,000 | AID 686979; further: nearly all actives have a fitted effect of over 55% in size
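Cell growth measured by CellTiter-Glo luminescence after a minimum 48 h, 37 C compound exposure with 20 nM CPT in Tdp1-knockout DT40 cells stably expressing hTDP1, seeded 400/well; qHTS titration format.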
TDP1 cell noCPT = qHTS for Inhibitors of human tyrosyl-DNA phosphodiesterase 1 (TDP1): qHTS in cells in absence of CPT; Potency, µM (highest dose often 46.2 µM), most hits filed as inhibitors; hit rate 15% among 420,000; DT40 Tdp1-/- hTDP1 cells, no CPT, ATP luminescence, 48 h; further: nearly all actives have a fitted effect of over 55% in size
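A cellular qHTS used chicken DT40 cells lacking endogenous Tdp1 but carrying stably transfected human TDP1. Compounds were applied without camptothecin, and cell growth kinetics were judged by ATP-dependent luminescence after ≥48 hr.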
TGFb inhibitor = blocks TGF-b signaling; HepG2 CAGA-GFP TGF-b/SMAD3 reporter, GFP fluorescence, 18 h; TGF-beta stimulated, 500 pg/mL final; Potency, µM (doses to about 46.1 µM), actives largely listed as inhibitors; hit rate 1.2% among 410,000; further: nearly all actives have a fitted effect of over 65% in size
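First, reporter cells (HEPG2 CAGA-GFP) rested 2 h at 37 degrees C. Next, compounds were pinned in and TGF-beta added to 500 pg/mL final. After 18 h, GFP was imaged per cell and summed per well.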
S2 tox = cell viability loss in ATXN counter-screen; Potency, µM (highest dose often 56.7 µM), actives largely listed as cytotoxic; S2 cells (HEK-293 line with an ATXN2-luciferase reporter) viability, CellTiter-Fluor protease fluorescence, 24 h; AID 651635; hit rate 0.49% among 400,000; further: nearly all actives have a fitted effect of over 40% in size
ATXN2 expr inh = reduces ATXN2 reporter expression in HEK-293 cells; Potency, µM (doses to about 57 µM), most hits filed as inhibitors; HEK-293 ATXN2-luciferase reporter, luminescence, 24 h; hit rate 0.72% among 360,000; further: nearly all actives have a fitted effect of over 55% in size
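ATXN2-luciferase reporter cells (luciferase flanked by upstream and downstream ATXN2 gene portions) were treated 24 h at 37 °C with compounds at up to 57 uM. SteadyGlo luminescence gave expression; GF-AFC fluorescence gave viability.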
A number is an active result; i = inactive; ? = inconclusive; nt = no result shown; [ ] = dose if it differs, or a comment. The call rests on the fitted dose curve; in most records, active means well fitted curve in the direction sought with a large enough effect; inconclusive means small, poorly fitted or top-dose-only effect, or another doubt; inactive means no such curve, though single readings can be large; an effect the other way counts as inactive or inconclusive.

SMILES	HepG2 viability	DT40 TDP1 CPT	TDP1 cell noCPT	TGFb inhibitor	S2 tox	ATXN2 expr inh
COc1cc(OC)c(OC)cc1/C=C/c1ccc2ccccc2[n+]1C	i	0.89µM	0.71µM	i	nt	nt
CCOc1cc(/C=N/NC(=O)CNc2cccc(C)c2)ccc1OC(=O)c1ccccc1	i	?	18µM	?	i	i
Cc1cn([C@H]2C[C@H](O)[C@@H](CNCc3ccc4ncccc4c3)O2)c(=O)[nH]c1=O	i	i	i	i	i	i
Cc1c2cnn(CC(=O)O)c(=O)c2c(C)n1Cc1cccc(Cl)c1	i	i	i	nt	nt	nt
CN1CCC(NC(=O)c2cccc(Oc3ccccc3)c2)CC1	i	i	i	i	i	i
CC(=O)N/C(=C\c1ccccc1)C(=O)OCc1cccc(S(=O)(=O)N(C)C)c1	i	16µM	?	i	i	i
COc1ccc(-n2cnnc2SCC(=O)N(C)C2CCS(=O)(=O)C2)cc1 (centres undefined)	i	i	i	i	i	i
Cc1cc(N=Cc2c(O)n(-c3cccc(C(F)(F)F)c3)c(=O)c3ccccc23)no1	i	18.4µM	23.1µM	i	i	i
COc1cc2c(NC3CCN(C)CC3)nc(N3CCCN(C)CC3)nc2cc1OCCCN1CCCCC1	i	17.8µM	10µM	?	nt	nt
O=C(Nc1ncccc1O)C1CCN(S(=O)(=O)c2ccc3ccccc3c2)CC1	i	i	i	i	i	i
COc1cccc(C2C3=C(CCCC3=O)Nc3[nH]n(-c4ccccc4)c(=O)c32)c1 (centres undefined)	i	i	?	i	?	i
O=C(CN(Cc1ccccc1Cl)C(=O)c1csnn1)NCc1ccc2c(c1)OCO2	i	i	i	i	i	i
COc1cc(OC)c(NC(=O)Cn2cnc3sc(C)c(S(=O)(=O)N4CCN(C)CC4)c3c2=O)cc1Cl	i	i	i	i	i	i
COC(=O)c1c(NC(=O)C(=O)NCCCN2CCOCC2)sc2c1CCCC2	i	i	?	i	i	i
COc1cc(CNCc2ccc(OC)c(OC)c2OC)cc(OC)c1	i	18µM	21µM	i	i	i
CCc1cc(C(=O)NC2CCCc3c2cnn3-c2cccc(C)c2C)n(C)n1 (centres undefined)	i	0.206µM	0.164µM	i	i	i
Cc1oc2ncnc(N3CCCCC3)c2c1C(=O)NCC1CCN(Cc2cccc(F)c2)CC1	i	?	?	i	i	i
Cc1cc(C)cc(-n2ncc3c2CCCC3NC(=O)C2(C(N)=O)CC2)c1 (centres undefined)	i	?	?	i	i	i
COc1ccc(NC(=O)CSc2ncc(-c3ccc(F)cc3)n2Cc2ccco2)cc1	i	13µM	16µM	?	i	i
COc1ccc([C@H]2C[C@H](O)[C@@H](n3cc(-c4ccc(F)cc4)nn3)CN2C(=O)C2CCCCC2)cc1	i	i	i	i	i	i
Cc1ccc2sc(N(CCCN(C)C)C(=O)c3nc4ccccc4s3)nc2c1C	i	13µM	6.51µM	?	i	i
CCN(C(=O)c1ccco1)c1nc(CC(=O)Nc2ccc(Cl)cc2)cs1	i	?	16µM	i	?	i
COc1ccccc1Nc1ncnc2c1c(C)c(C)n2CCCN(C)C	i	18.4µM	?	?	i	?
COc1cccc(CNC(=O)CCC(=O)n2ncc3cc(C)ccc32)c1OC	i	i	i	i	i	i
CCc1ccc2[nH]c(=O)c(CN(CCN3CCCC3)C(=O)NC3CCCCC3)cc2c1	i	16.4µM	23.1µM	i	i	i
SMILES	HepG2 viability	DT40 TDP1 CPT	TDP1 cell noCPT	TGFb inhibitor	S2 tox	ATXN2 expr inh
CN1CC(=O)N/C1=N\C(=O)Nc1ccc2c(c1)N(C)C(=O)CS2	i	i	i	i	i	i
COc1ccc(NC(=O)N2CCN(c3cc(-c4noc(C)n4)ccc3C)CC2)c(OC)c1	i	?	?	i	i	i
CN(C)c1ncnc2ccc(-c3cccc(NS(C)(=O)=O)c3)cc12	nt	21µM	16µM	nt	nt	nt
CCCC1=Nc2cc(C(=O)NC3CCCC3)ccc2Sc2ccc(C)cc21	i	1.5µM	1µM	0.79µM	nt	nt
O=C1C(=C2CCc3ccccc32)Cc2ccccc21	i	?	?	i	i	i
CCn1nc(C)c(CN2CCCC(CO)(Cc3cccc(Cl)c3)C2)c1C (centres undefined)	i	?	16.4µM	?	i	nt
NC(=O)c1nsc(C(=O)N(Cc2ccco2)C(C(=O)NCC2CCCO2)c2ccc(F)cc2)c1N (centres undefined)	i	i	?	i	i	i
CC(C)CNC(=O)c1ccc(NC(=O)c2cccs2)cc1	i	i	i	i	i	i
COC(=O)c1ccccc1CCC(C)=O	i	?	16µM	?	i	i
CCC1CN(CCNC(=O)c2ccc3c(c2)OCO3)Cc2cc(OC)ccc2O1 (centres undefined)	nt	i[9.04 µM]	?	nt	i	nt
COC(=O)c1ccc(CSc2nc3sc4c(c3c(=O)n2C)CCCC4)o1	i	?	?	i	i	i
Cc1ncc(CO)c(/C=N/NC(=S)Nc2cccc(Cl)c2)c1O	i	?	16µM	?	i	nt
Cc1nn(-c2ccc(Cl)cc2)c2[nH]c(=O)c(CNCc3ccc4c(c3)OCO4)cc12	i	18µM	18µM	i	?	i
CCOC(=O)N1CCC(NCCNC(=O)c2ccc(F)c(F)c2)CC1	i	i	i	i	i	i
COc1ccc(NC(=O)c2ccc(-c3ccccc3)cc2)cc1S(=O)(=O)N1CCOCC1	i	i	i	i	i	?
CCN(Cc1ccncc1)Cc1ccc2c(c1)CN(C(=O)c1cccc(-n3nc(C)cc3C)c1)CCO2	nt	?	?	nt	i	nt
COCc1cc(C)nc(SCC[N+](C)(C)CC(=O)c2ccccc2)c1C#N	i	i	i	i	i	i
Cc1noc2ncnc(NCCc3ccccc3)c12	i	7.31µM	6.51µM	?	i	i
CCCNc1nc(Nc2ccc(C)c(Cl)c2)c2cnn(C)c2n1	i	16.4µM	23.1µM	?	i	i
CCN1CCN(C(=S)Nc2ccccc2Cl)CC1	i	11µM	?	i	i	i
CN(C)CCCNc1cc(C(C)(C)C)nc2c(-c3ccc(Cl)cc3)cnn12	i	13µM	?	22µM	nt	?
Cc1ccc(C)c(Nc2ncnc3onc(C)c23)c1	i	?	?	i	i	i
Clc1ccccc1-c1nc(Nc2ccccc2)nc2ccc(Br)cc12	i	?	18µM	?	i	i
CCCCN(CCCC)Cc1cc(=O)oc2ccccc12	i	i	?	i	i	i
Cc1cc(C)c(NC(=O)CCn2c(=O)c3cccn3c3ccccc32)c(C)c1	i	?	16µM	i	nt	nt
CN(N)c1ccc2c(C(F)(F)F)cc(C(F)(F)F)nc2n1	i	?	?	i	i	i
